Experimental findings from the supplement of paper PMC10681739 are described below.

The assay concerns the target T1, ETS1 (UniProt P14921).
T1 sequence: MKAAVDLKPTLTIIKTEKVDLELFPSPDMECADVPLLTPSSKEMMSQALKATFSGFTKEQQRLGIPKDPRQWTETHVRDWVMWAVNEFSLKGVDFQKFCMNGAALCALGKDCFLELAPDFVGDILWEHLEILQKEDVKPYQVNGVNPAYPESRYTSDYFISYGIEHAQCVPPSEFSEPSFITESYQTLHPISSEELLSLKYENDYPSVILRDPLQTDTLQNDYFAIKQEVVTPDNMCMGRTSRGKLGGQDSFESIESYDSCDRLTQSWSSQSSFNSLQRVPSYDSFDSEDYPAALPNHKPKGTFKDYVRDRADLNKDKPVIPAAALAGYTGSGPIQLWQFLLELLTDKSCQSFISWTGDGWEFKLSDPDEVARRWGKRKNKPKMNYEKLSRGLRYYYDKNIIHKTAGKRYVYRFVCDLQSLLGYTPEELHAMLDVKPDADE
The assay can be described thus: ETS1 binding intensity (PBM fluorescence) in presence of RUNX1, normalised to ETS1-only experiment (arbitrary fluorescence units); higher = stronger binding. Conditions: ETS1 concentration 1 nM; RUNX1 concentration 25 nM. As to the method: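 Cooperative genomic-context PBM: 36-bp genomic probes with neighbouring ETS1 and RUNX1 sites, double-stranded on Agilent 4x180k arrays. Full-length recombinant human ETS1 (1 nM) was incubated alone or with RUNX1 (25 nM) and detected with anti-ETS1 antibody plus Alexa488 secondary. Value is the median fluorescence intensity over 4 replicate spots; the ETS1+RUNX1 data were normalised to the ETS1-only data using probes without RUNX1 sites. The 36-bp variable region sits on the array probe with constant linker/primer flanks that are not printed.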
As for TCTCGTCCGGTCCTTGCTCCCCCTCCCCGCAGCGCT, the ETS1 binding intensity is 790.

For TCGGAACGGAAGGGAGGCACGAAACCGCGAGTGGAG, the ETS1 binding intensity amounted to 1840.

As for CACTCCCCCATTCCGGCTGCAGGTTGAGGTTTGGAA, the ETS1 binding intensity amounted to 571.

As to CAAGGTTCCTCCGCTTCCTGCCCGCAGGCCGAACCT, the ETS1 binding intensity stood at 1600.

TTCAGGTGACTTCCGGCCGGACCGCTGAGGACGCGG: the ETS1 binding intensity is 9520.

Turning to GCCCCAGCCCCCGGATGTGGTGACAGAATCGATACT, the ETS1 binding intensity amounted to 6050.

For TTTTATCCTTCCTTTTTTGTTCTTTGTGGTGGAGGT, the ETS1 binding intensity was 521.

For CCCCCACATCCTGTTTGGTTTGTGGGACACCTCAAC, the ETS1 binding intensity is 2550.

As to CAGAGGACAGGATGCCAACCCCAAAACCGCAGCGAC, the ETS1 binding intensity was found to be 6200.

As for AATCCACCGGAAACACTTAGACGCCGCAACCCCAGT, the ETS1 binding intensity was found to be 5740.

AGACGGTAGGCCAGGAAACCGCAGGCCCCTGCCGGG: the ETS1 binding intensity was found to be 3730.

ATAGTCACCGTTCCGGCCCTCCTCCACCGCACTTCT: the ETS1 binding intensity stood at 578.

Regarding CACTGATTAAGAGGAAGTGTGTGTGGTTATTACCGT, the ETS1 binding intensity is 8330.

As for GCAGGCGGAGCTTGAGGAAACCGCAGATAAGTTTTT, the ETS1 binding intensity was found to be 2510.

GCCCCGGAAGCTCCTTAAGGAGGACCGTGTGGGTTT: the ETS1 binding intensity was 718.

As to GACCTGACAACATCCTGGCGCAGTGGGTTGGCCCTG, the ETS1 binding intensity was 420.

Regarding CTTTCGGGGGCGGAAGTTGCGGTGCATTGTAGGTTC, the ETS1 binding intensity came to 20000.

For the sequence GTTGTGCTCTTTCCTGCTTCCCGCAGTTTTTTAGTT, the ETS1 binding intensity worked out at 921.

With GTTGAAATTGAGCTTCCGTTGGTGGTTAACCCTCTG, the ETS1 binding intensity was found to be 921.

In the case of TGCAATTGGCAGACAGGAAACCGCGGCGTTTTCTGG, the ETS1 binding intensity is 13500.

TGAGCTCAGGCCGGAAGCGGTGGATGATGGCACACA: the ETS1 binding intensity came to 8670.

Take GCACCCGGCACTACTTCCCGACCCGCATCCCCCGCC: the ETS1 binding intensity was 683.

For the sequence CGGGCGAGCGCAGGATGCGGTTGTCGAACGCGCGGC, the ETS1 binding intensity was found to be 1050.

Turning to TCTACATCCTGCAGTTCTCCATTGTGGCCATTAGGT, the ETS1 binding intensity worked out at 319.

In the case of CACCGACCGGAAGGGCCCCAAGGATCCCCGCAGCAG, the ETS1 binding intensity was found to be 2710.

For the sequence AACTTAGCTTCCGGGAAGAAGGCGAGCGGTGGGAGG, the ETS1 binding intensity stood at 724.

GCAAGGCAACAGGAAATTGTGGGGAAATTTTAAAAA: the ETS1 binding intensity was found to be 6190.

In the case of AAAGAACTTCCTGAGGTGCTTGAGGTTAGGCTATGG, the ETS1 binding intensity is 498.

Turning to AGTGGATAGCACTTCCTTCTCTTACCACAGTTCCTT, the ETS1 binding intensity is 558.

Turning to CCGGGTAGGATCCGGTTGCCTTTCTGCGGTGGAGGA, the ETS1 binding intensity came out at 798.

For the sequence CTTCCCTTGCCCCGGAAAAGGGCGGTAAGAGGGAGC, the ETS1 binding intensity came out at 1160.

On to CAAAGTGATGGGGGAAATGGTTGTGGTTTTGGGTGG, for which the ETS1 binding intensity was 3760.

As to GGCCGACGGGAAGTGTAGTCCGGCCTGCGGTCCGGG, the ETS1 binding intensity was determined as 1910.

In the case of CTCTGAGCAGGAAGTGACAAAACCACGCAGGGCAGG, the ETS1 binding intensity was 6770.

For GAGCAGCGGGAGGAAGCTGCGGCGCGCAGAGCAGAG, the ETS1 binding intensity came out at 486.

In the case of TTTCTGACACTCTCAGGATGTGGGTTTTCGCACTGT, the ETS1 binding intensity turned out to be 6000.

Take GGTTCATTTCCTTTTCCTCCTTGTGGTATAAAAGAG: the ETS1 binding intensity was 985.

With CAACTTCCGGGGCCGGTTGCCTGGCAACCGCAGGAG, the ETS1 binding intensity worked out at 3940.

Take GCACCACCGGAAGTAGGGCTCAACCACCGCTCATTT: the ETS1 binding intensity turned out to be 13400.

CCTTTACGTTTTCCTGTTGCGGGTTCTATCGCTCTG: the ETS1 binding intensity was 592.
